Laboratory results as given in PubChem BioAssay (Tox21).
Unmarked numbers belong to inactive results. Activity calls are given as the source filed them. Calls come from the whole dose curve; as a rule, active = well fitted curve in the direction sought with a large enough effect in the repeat runs; inconclusive = weak or mixed curves; inactive = flat fitted curve, though single readings scatter.

Assay: qHTS assay to test for compound auto fluorescence at 590 nm (red) in HEK293 cells (AID 720679)
Conditions: red autofluorescence 540/590 nm; series mostly up to 91.3 µM
Description: National Center for Advancing Translational Sciences [NCATS]
NIH Chemical Genomics Center [NCGC]
U.S. Environmental Protection Agency [EPA]
National Institutes of Environmental Health Sciences [NIEHS]
National Toxicology Program [NTP]
U.S. Food and Drug Administration [FDA]
Compound auto fluorescence often interferes with screening of the compound library against various biological targets and signaling pathways. Some of these compounds may have fluorophoric properties. Such properties may interfere with the assay outputs resulting in false positives and/or negatives. To decrease such complications and ensure the compound activities are relevant in terms of biological response, the Tox21 10K compound library was screened for auto fluorescence.
From the fluorophores used as reporter signals in our screening assays, the auto fluorescence equivalencies of compounds against three fluorophores have been evaluated: Triamterene, Fluorescein and Rose Bengal sodium for blue, green and red fluorescence, respectively. The fluorescence intensities were measured using Excitation/Emission wavelengths at 405/460nm, 485/535nm and 540/590nm for blue, green and red labels, respectively. This assay includes the red fluorescence data.
Tox21 Assay Protocol Summary:
2,000 HEK293 cells in 5 uL of culture medium containing 10% dialyzed FBS per well were dispensed into black wall/clear bottom 1536-well plates using a Multidrop Combi Dispenser (Thermo Scientific). The assay plates were incubated for 4-5 hr at 37C to allow cell attachment to the well bottom, followed by the transfer of 23 nL compound or DMSO vehicle by a pintool work station (Kalypsys, San Diego, CA). After the assay plates were incubated overnight at 37C and 5% CO2, fluorescence intensities in the assay plates were measured by an Envision (PerkinElmer, Shelton, CT) plate reader using three labels for measuring blue, green and red fluorescence at […] 460, 535 and 590nm respectively.
% is set by controls: 0 for no effect and ±100 for the full control effect.

Compound | outcome | fluorescence, % of fluorescent control
CC(C)CC(=O)O | inactive | –
COc1ccc2c(c1)C(=O)N(CCc1ccc(S(=O)(=O)NC(=O)NC3CCCCC3)cc1)C(=O)C2(C)C | – | -0.014% [at 18.6 µM]
CCC(CC)CO | inactive | –
CN1C(C)(C)CCCC1(C)C | inactive | –
CN(CCOc1ccc(NS(C)(=O)=O)cc1)CCc1ccc(NS(C)(=O)=O)cc1 | inactive | –
O=C(CCN1CCN(CCO)CC1)N1c2ccccc2Sc2ccc(C(F)(F)F)cc21 | inactive | –
N[C@@H](COP(=O)(O)O)C(=O)O | inactive | –
CCCCCOC(=O)CCC | inactive | –
OCCCCC(O)CO (stereo not given) | inactive | –
CCCCCCCC/C=C\CCCCCCCC(=O)OCCCC | – | 0.3% [at 18.6 µM]
CC(=O)/C=C/C1C(C)=CCC(C)C1(C)C (stereo not given) | inactive | –
CC(CC=O)CCCC(C)(C)O (stereo not given) | inactive | –
CCc1ccc(C=O)cc1 | inactive | –
CC(CO)c1ccccc1 (stereo not given) | inactive | –
CCCCNC1CC(C)(C)NC(C)(C)C1 | inactive | –
CNS(=O)(=O)CCc1ccc2[nH]cc(C3CCN(C)CC3)c2c1 | inactive | –
O=C(NCC(O)CO)c1c(I)c(C(=O)NCC(O)CO)c(I)c(N(CCO)C(=O)CO)c1I (stereo not given) | – | -0.351% [at 18.6 µM]
C=C(C)C(=O)OCC(C)(C)COC(=O)C(=C)C | inactive | –
CCCCCCCCOS(=O)(=O)O | inactive | –
CCCCCCCCC(=O)Cl | inactive | –

Compound | outcome | fluorescence, % of fluorescent control
C=C(C)C(=O)OCCNC(C)(C)C | inactive | –
CC(=O)Nc1ccc(S(=O)(=O)Nc2ccc([N+](=O)[O-])cc2)cc1 | inactive | –
COC(=O)c1ccccc1C(=O)c1ccc(OCCN2CCCCC2)cc1 | inactive | –
BrCc1cccc(Oc2ccccc2)c1 | inactive | –
C=C(C)C1CCC(C)(O)CC1 (stereo not given) | inactive | –
BrCCCCCBr | inactive | –
C[Si](C)=O | – | -0.238% [at 9.17 µM]
CCN(CC)CC(=O)Nc1c(C)cccc1C | inactive | –
CC(C)CC(C)CC(C)CC(C)COC(=O)c1ccccc1C(=O)OCC(C)CC(C)CC(C)CC(C)C (stereo not given) | inactive | –
O=C(NCCN1CCOCC1)c1ccc(Cl)cc1 | inactive | –
Nc1cccc(O)c1 | inactive | –
CC(C)(C)OC(=O)c1ccc(O)cc1 | inactive | –
CCC(C)NC(N)=O (stereo not given) | inactive | –
C[C@H](CCC(=O)O)[C@H]1CC[C@H]2[C@@H]3C(=O)C[C@@H]4CC(=O)CC[C@]4(C)[C@H]3CC(=O)[C@]12C | inactive | –
Cc1ccsc1/C=C/C1=NCCCN1C | – | -1.08% [at 18.6 µM]
Cc1c(I)c(=O)n(-c2ccccc2)n1C | inactive | –
CC(=O)NCc1c(I)c(NC(C)=O)c(I)c(C(=O)O)c1I | inactive | –
OCCN(CCO)c1cccc(Cl)c1 | inactive | –
CNC(=O)[C@H]1O[C@@H](n2cnc3c(NCc4cc(Cl)ccc4OCc4cc(C)no4)ncnc32)[C@H](O)[C@@H]1N | inactive | –
CCCCOC(=O)c1ccccc1 | inactive | –
